Experimental findings from PubChem BioAssay AID1159506 (National Center for Advancing Translational Sciences (NCATS), 2015) are described below.

The full ranking holds about 59,000 sequences; the median of the read-out is about -0.00055, and the lowest 2% start at about -2. The full list was thinned out, with the lowest values kept by preference.

The nature of this test: Identification of proteins required for the processing of the EWS-FLI1 nascent transcript.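 Note: robust z of luciferase light less the median z of siRNAs with the same seed.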 The settings on record: TC32 Ewing sarcoma NR0B1-luc vs CMV-luc (EWS-FLI1 target promoter against control promoter), 48 h; screened at 20 nM (by protocol). An outline of the steps:
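Parallel TC32-NR0B1-luc and TC32-CMV-luc reverse transfections with 20 nM siRNA in RPMI-1640/10% FBS, luciferase measured 48 h later. Seed-adjusted z-scores from normalized, z-score-MAD transformed data; AllStars negative and siGL4 controls on each plate.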
Consider AUAGUGACCACCCUCAAUC against SPTA1, for which the seed-corrected z-score was determined as 0.293.
The sequence AUUGUUUGUGGUAUUGUAG against CRHR1 registered a seed-corrected z-score of 0.211.
Under UCUGGUUCUUGUUGGGUAG against ECEL1 stands -2.81; under UGAAUGUCUUGCGAUUUGC against CADM2, 0.122; under UACUUAUCUCUGUCUGUUU against UBE2D3, -1.14.
To UAGCCUAGGAGAUACAUCG against COPB2 belongs -3.63; to UACAAGCCCAGUUGAGAUC against DSTNP4, -0.547; to UCUCCGAUGAGAGCUUUGG against GNS, -0.354.
As for UGACUGACACUUUCAAAGC against SHC1, the seed-corrected z-score is -0.358.
UUACGCAUAAUUUCCGUCA against VAMP5: the seed-corrected z-score was -0.171.
Sequence ACUGUUGUCACUGCGGUGG against GPR20 yielded a seed-corrected z-score of -0.419.
Turning to UUCAGCAUUACUCUCUGCG against RPL17P39, the seed-corrected z-score is -2.51.
Sequence AACAGUUUCUGCAUUCUUC against PARG had a seed-corrected z-score of -0.336.
The sequence AAUGAAGGAACCAUUGCCC against IL18BP registered a seed-corrected z-score of 1.21.
In turn, UAAACUUCCCUUUAAAAAC against IRF8 came in with a seed-corrected z-score of -0.00875.
To UUGUAGAUGCUGAAUGUCC against DNAAF1 belongs 0.337; to UUAUUUAUCUGAGUUGUGA against NFIA-AS1, -2.52.
In the case of UUCUGUUCAAAUCCAUUGG against BUD13, the seed-corrected z-score was -0.753.
In turn, AAUCUUUGGAGUACGCUGG against B2M showed a seed-corrected z-score of -0.0765.
To AUGUGGGUAAAAACUUGCU against NGRN belongs -2.09; to UAGUUGGUUAAAUUGGACC against TEKT3, -0.0576; to UAUGUGGUUAGUCCGUGUG against GTF3C1, 0.362.
Turning to UGUUGUCAAAGAGUGAUUC against SLC2A13, the seed-corrected z-score is -2.46.
Under UAAGGUAAGAGCCUGUGCU against ZNF177 stands 0.0512; under UUAUCUAUCACCCAAGCAG against RTN4IP1, -0.598.
In turn, AAUCUGAGAACAGACCGUG against MXD4 gave a seed-corrected z-score of 1.77.
Turning to AUUCAUAUAGUUUUUCUCC against ZNF585B, the seed-corrected z-score was 0.297.
On to UAAUUGUGACACUUGUUCC against TSLP, for which the seed-corrected z-score was -1.67.
UUCUUGACGUGCUUCAUUC against SCO1: the seed-corrected z-score was determined as -0.488.
AAACUGUGAAGCGUAAGUG against FAM188B yielded a seed-corrected z-score of -4.34.
In turn, ACUGAGCUCAUUCUUGUCC against HSF1 came in with a seed-corrected z-score of -0.661.
UAGUGAUAGAUACUGUUCC against HGF showed a seed-corrected z-score of -0.568.
In turn, UCAAGUUACAGGUUCGGGC against DRG1 yielded a seed-corrected z-score of 1.09.
UCAUUGAUUAGGUGGAUGC against RRP9 yielded a seed-corrected z-score of -0.724.
AUAUGACCUACUACCAUCC against LURAP1 yielded a seed-corrected z-score of 0.3.
Sequence UCUAAUUCUGCGGCUUUUC against SCAMP1 had a seed-corrected z-score of -0.0112.
For UAGGGUCAUCGAGAGGUUC against MAML3, the seed-corrected z-score was -2.49.
The sequence ACAGCUAACAUGGACACUC against SHTN1 displayed a seed-corrected z-score of 0.393.
To UAUGGUGUUGAGCUCAGCG against SLC12A3 belongs 0.228; to UUUCACUCCACUGAAGUAC against CDKL1, -0.736; to AAUCUUGCAAGGUUACUAC against USP33, -1.31.
Take UUGCGAAUGAGGUUGUAGG against PIK3C2B: the seed-corrected z-score is -0.721.
To UUCGUUCAGUGGGUUGUCC against SYNGR1 belongs -0.497; to AGCUUGAGAAUUUACUUGG against HIST1H2BL, -2.21.
Sequence UACGAGUCACGGGAAAUAC against TAF5 registered a seed-corrected z-score of 0.238.
Sequence UUAAUAACCUCAGAAAUGG against TCTEX1D1 showed a seed-corrected z-score of 0.0567.
UGCUUUUGGAGUGCUAUGG against ANKLE1 had a seed-corrected z-score of -2.74.
As for UUUCUUCCAACGCAGUCUG against MRPS23, the seed-corrected z-score was -2.67.
For the sequence ACUCCAAUCAGUACAGUCC against NUP210L, the seed-corrected z-score is -0.264.
In the case of UCCGUUUCCACAUAUCUAC against SUPT20H, the seed-corrected z-score was -0.175.
Turning to UUUCUGAUCAGGUCCAUGA against SLC1A6, the seed-corrected z-score turned out to be -0.114.
UCCAUUGCAAUUGUGCCCA against MAGEA4 came in with a seed-corrected z-score of -0.0267.
Sequence UUUAAUGUCCCAGUCCUCG against TMEM160 displayed a seed-corrected z-score of 0.858.
Under AAUCUAAUAGGAUUUGUUA against CTBP2 stands -0.167; under UCAUGUAUAAACAGUCGCC against ALDH7A1, 0.368.
UUGGUAUCAUCUUCUGUAG against PLXDC2 displayed a seed-corrected z-score of -0.075.
In the case of UCAUAGUCCGCGAUCACCU against EDF1, the seed-corrected z-score was -0.388.
As for UCCUUGUCGAACAUGAGCC against NTNG2, the seed-corrected z-score is -2.93.
With UCUGUAGUCAGUUUGGUUG against LDB1, the seed-corrected z-score is -0.7.
Sequence UGGGUUCCCAGUAACACUC against RPRD2 showed a seed-corrected z-score of -0.107.
Under AAGGUGCACAAGUAAAGCC against LOC730100 stands -2.05; under ACCUUGAUGGUUUUUGAUG against LOC649294, 0.0918; under AAUCUUCACAUCAUUCUGG against TMEM70, -0.646.
The sequence AGUUCGAUUAGCUAAGGCC against SYNRG had a seed-corrected z-score of -0.0555.
As to AUUGAUGUCAAUCACAUGC against PCDHGA3, the seed-corrected z-score was -0.895.
The sequence UAUGGGAGUGUCAAUAAUC against PDHB displayed a seed-corrected z-score of -0.681.
Under UUCUUUAUCUCGAUGAUGC against FAM117B stands -3.46.
On to AGCUGCUAAACUUUCAUCC against JAKMIP2, for which the seed-corrected z-score is -2.59.
UUUAGUUCCUGAUCGAAAG against ZNF800 had a seed-corrected z-score of 1.28.
Regarding AUAUGUUCAAGGUGAUUCG against OR6K2, the seed-corrected z-score was -0.456.
Under ACCAUUGUCAUUGCCUUGC against 1-Mar stands -1.24; under AGAUUUAUAAUAAUCCCAC against C11orf72, 0.747; under UUGAGUUCCAAGAGGACCC against TPBG, 0.978.
The sequence UAGGAUCCAGGGUUAGUUU against RPL18 had a seed-corrected z-score of -2.17.
Consider UUUUCUCCCUUUAUAAGGC against OXCT1, for which the seed-corrected z-score amounted to 1.02.
Sequence UAGUUGUCAGUGAAGACUG against VIP came in with a seed-corrected z-score of -2.09.
Under UCUGGUUUUAGUAUUCUUA against NBEAL1 stands -0.389.
On to UAUGGAAAAAUUAAUCUGU against RAC1, for which the seed-corrected z-score was found to be -0.118.
Sequence UAUUCGUUAUCAAAUUGUG against TMOD3 yielded a seed-corrected z-score of 0.393.
Under UAAGAUGAGAGAGUGUCCA against TAS2R1 stands 0.755; under UCCUUUAACAACAAGUUGU against IL10, -0.0724; under UCUGUUUCAUUUACUUUGC against PRSS44, 0.238.
Regarding UUCAGUAGAAGUUUCAUCU against POLR2H, the seed-corrected z-score was -3.55.
Under UCUGUUGUUAGCACACGUC against NID1 stands -0.891; under UCCAUGUCAUGUAAAUUUC against MR1, -0.441.
